Inconclusive results are not listed. Activity calls are given as the source filed them. Calls follow the shape of the dose curve; as a rule, active = well fitted curve in the direction sought with a large enough effect; inconclusive = small, poorly fitted or top-dose-only effect, or another doubt; inactive = no such curve, though single readings can be large; an effect the other way counts as inactive or inconclusive.
Legend:
CRL-7250 = normal cell line; assay: Cytotoxic Profiling of Annotated Libraries Using Quantitative High-Throughput Screening (AID 1296008); conditions: Five cell lines viability, CellTiter-Glo ATP luminescence, 48-72 h; max response: active compounds read low; also: nearly all actives have a fitted effect of over 60% in size; as to max response: % is scaled to controls: 0 for no effect and ±100 for the full control effect
Procedure, shortened: (§1)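 Cytotoxicity was measured as CellTiter-Glo ATP luminescence, read after 10 min at room temperature. Compound treatment of the cells lasted 48 or 72 hr at 37 degrees Celsius in a qHTS format.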

HaCat [1] = assay: as above; conditions: Five cell lines viability, CellTiter-Glo ATP luminescence, 48-72 h; max response: active compounds read low
Procedure, shortened: as §1

KB-3-1 = assay: as above; conditions: Five cell lines viability, CellTiter-Glo ATP luminescence, 48-72 h; max response: active compounds read low
Procedure, shortened: as §1

NIH3T3 = assay: as above; conditions: Five cell lines viability, CellTiter-Glo ATP luminescence, 48-72 h; max response: active compounds read low
Procedure, shortened: as §1

HACAT [2] = assay: qHTS assay to identify novel small-molecules to repurpose for Merkel cell carcinoma treatment (AID 1296009); conditions: MCC and control cell lines, CellTiter-Glo viability, 72 h; at 44.8 µM (top of the series) unless noted; also: nearly all actives have a fitted effect of over 60% in size
Procedure, shortened: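 After compound transfer in DMSO, plates were kept 72 hr at 37 degree celsius. Luminescent ATP signal from CellTiter-Glo served as viability measure, normalized against DMSO and no-cell controls.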

C33A = assay: Primary qHTS to identify gynecologic anti-cancer compounds using libraries of approved drugs and bioactive compounds (AID 1345084); conditions: Gynecologic cancer cell panel viability, ATPlite luminescence, 48 h; series mostly up to 57.5 µM; also: % is scaled to controls: 0 for no effect and ±100 for the full control effect; nearly all actives have a fitted effect of over 55% in size
Procedure, shortened: (§2)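 Cells, 1,000 per well, were allowed to settle for 16 h at 37 C before compound addition. Five concentrations were tested for 48 h, and viability was read by ATPlite luminescence after 15 min at room temperature.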

CAOV3 = assay: as above; conditions: Gynecologic cancer cell panel viability, ATPlite luminescence, 48 h; series mostly up to 57.5 µM
Procedure, shortened: as §2

CASKI = assay: as above; conditions: Gynecologic cancer cell panel viability, ATPlite luminescence, 48 h; series mostly up to 57.5 µM
Procedure, shortened: as §2

Es-2 = assay: as above; conditions: Gynecologic cancer cell panel viability, ATPlite luminescence, 48 h; series mostly up to 57.5 µM
Procedure, shortened: as §2

HeLa = assay: as above; conditions: Gynecologic cancer cell panel viability, ATPlite luminescence, 48 h; series mostly up to 57.5 µM
Procedure, shortened: as §2

Hek293T = assay: as above; conditions: Gynecologic cancer cell panel viability, ATPlite luminescence, 48 h, control line for the selectivity index; series mostly up to 57.5 µM
Procedure, shortened: as §2

JEG-3 = assay: as above; conditions: Gynecologic cancer cell panel viability, ATPlite luminescence, 48 h; series mostly up to 57.5 µM
Procedure, shortened: as §2

OV90 = assay: as above; conditions: Gynecologic cancer cell panel viability, ATPlite luminescence, 48 h; series mostly up to 57.5 µM
Procedure, shortened: as §2

PA-1 = assay: as above; conditions: Gynecologic cancer cell panel viability, ATPlite luminescence, 48 h; series mostly up to 57.5 µM
Procedure, shortened: as §2

O=C(O)c1ccc(S(=O)(=O)N(Cc2ccc(OC(F)(F)F)cc2)c2ncc(C(F)(F)F)cc2Cl)cc1
inactive: max response (CRL-7250) -3.34% | outcome (HaCat [1]) | max response (KB-3-1) 0.52% | max response (NIH3T3) -0.0805% | outcome (HACAT [2]) | Potency (C33A) | Potency (CAOV3) | Potency (CASKI) | Potency (Es-2) | Potency (HeLa) | Potency (Hek293T) | Potency (JEG-3) | Potency (OV90) | Potency (PA-1)

O=C(O)c1cc(N(Cc2ccc(C3CCCCC3)cc2)C(=O)c2ccc(Oc3ccccc3)cc2)ccc1O
inactive: max response (CRL-7250) -16.9% | outcome (HaCat [1]) | outcome (KB-3-1) | max response (NIH3T3) -0.211% | outcome (HACAT [2]) | Potency (C33A) | Potency (CAOV3) | Potency (CASKI) | Potency (Es-2) | Potency (HeLa) | Potency (Hek293T) | Potency (JEG-3) | Potency (OV90) | Potency (PA-1)

CC(NCCCc1cccc(C(F)(F)F)c1)c1cccc2ccccc12 (configuration not stated)
inactive: max response (CRL-7250) 1.05% | outcome (HaCat [1]) | max response (KB-3-1) -6.75% | max response (NIH3T3) 3.68% | outcome (HACAT [2]) inactive [at 17.4 µM] | Potency (C33A) | Potency (CAOV3) | Potency (CASKI) | Potency (Es-2) | Potency (HeLa) | Potency (Hek293T) | Potency (JEG-3) | Potency (OV90) | Potency (PA-1)

CN1CCN(C2=Nc3ccccc3Nc3ccc(Cl)cc32)CC1
inactive: max response (CRL-7250) -0.222% | outcome (HaCat [1]) | max response (KB-3-1) -4.21% | max response (NIH3T3) 2.15% | outcome (HACAT [2]) | Potency (C33A) | Potency (CAOV3) | Potency (CASKI) | Potency (Es-2) | Potency (HeLa) | Potency (Hek293T) | Potency (JEG-3) | Potency (OV90) | Potency (PA-1)

Cc1cccc(N2CCN(C(=O)c3cc(S(=O)(=O)N(C)C)ccc3N3CCCC3)CC2)c1C
inactive: max response (CRL-7250) -10.2% | outcome (HaCat [1]) | outcome (KB-3-1) | max response (NIH3T3) -5.43% | outcome (HACAT [2]) | Potency (C33A) | Potency (CAOV3) | Potency (CASKI) | Potency (Es-2) | Potency (HeLa) | Potency (Hek293T) | Potency (JEG-3) | Potency (OV90) | Potency (PA-1)

CC1(C)CCCC2(C)C1C(OC(=O)/C=C/C=C/C=O)C=C1COC(=O)C12O (configuration not stated)
inactive: max response (CRL-7250) -21.2% | outcome (HaCat [1]) | outcome (KB-3-1) | max response (NIH3T3) -7.98% | outcome (HACAT [2]) inactive [at 17.4 µM] | Potency (C33A) | Potency (CAOV3) | Potency (CASKI) | Potency (Es-2) | Potency (HeLa) | Potency (Hek293T) | Potency (JEG-3) | Potency (OV90) | Potency (PA-1)

O=c1cc(OCc2ccc(F)cc2)ccn1-c1ccc(OCCN2CCCC2)cc1
inactive: max response (CRL-7250) -11.7% | outcome (HaCat [1]) | max response (KB-3-1) -29.6% | max response (NIH3T3) -16.9% | outcome (HACAT [2]) | Potency (C33A) | Potency (CAOV3) | Potency (CASKI) | Potency (Es-2) | Potency (HeLa) | Potency (Hek293T) | Potency (JEG-3) | Potency (OV90) | Potency (PA-1)

CCNC(=O)N1CCCN(c2ccc(C(=O)NCCc3ccc(Cl)cc3Cl)cc2NC(=O)c2cccc(Cl)c2)CC1
inactive: max response (CRL-7250) -3.91% | outcome (HaCat [1]) | max response (KB-3-1) -2.47% | max response (NIH3T3) 2.92% | outcome (HACAT [2]) | Potency (C33A) | Potency (CAOV3) | Potency (CASKI) | Potency (Es-2) | Potency (HeLa) | Potency (Hek293T) | Potency (JEG-3) | Potency (OV90) | Potency (PA-1)

COc1ccc(-c2cnc3c(-c4cccc5ncccc45)cnn3c2)cc1
inactive: outcome (CRL-7250) | outcome (HaCat [1]) | max response (KB-3-1) -5.9% | max response (NIH3T3) -19.7% | outcome (HACAT [2]) | Potency (C33A) | Potency (CAOV3) | Potency (CASKI) | Potency (Es-2) | Potency (HeLa) | Potency (Hek293T) | Potency (JEG-3) | Potency (OV90) | Potency (PA-1)

COc1ccncc1C(=O)NC(=O)Nc1ccc(-c2ccccc2)c(C(F)(F)F)c1
inactive: outcome (CRL-7250) | outcome (HaCat [1]) | max response (KB-3-1) -11.2% | max response (NIH3T3) 3.25% | outcome (HACAT [2]) | Potency (C33A) | Potency (CAOV3) | Potency (CASKI) | Potency (Es-2) | Potency (HeLa) | Potency (Hek293T) | Potency (JEG-3) | Potency (OV90) | Potency (PA-1)

COc1ccc(CCO[C@@H]2O[C@H](CO[C@H]3OC[C@](O)(CO)[C@H]3O)[C@@H](OC(=O)/C=C/c3ccc(O)c(O)c3)[C@H](O[C@@H]3O[C@@H](C)[C@H](O)[C@@H](O)[C@H]3O)[C@H]2O)cc1OC
inactive: max response (CRL-7250) -14.2% | outcome (HaCat [1]) | max response (KB-3-1) 2.16% | max response (NIH3T3) -1.58% | outcome (HACAT [2]) inactive [at 17.4 µM] | Potency (C33A) | Potency (CAOV3) | Potency (CASKI) | Potency (Es-2) | Potency (HeLa) | Potency (Hek293T) | Potency (JEG-3) | Potency (OV90) | Potency (PA-1)

CC(C)(C)Sc1c(CC(C)(C)C(=O)O)n(Cc2ccc(Cl)cc2)c2ccc(OCc3ccc4ccccc4n3)cc12
inactive: max response (CRL-7250) -0.604% | outcome (HaCat [1]) | outcome (KB-3-1) | max response (NIH3T3) 1.54% | outcome (HACAT [2]) | Potency (C33A) | Potency (Es-2) | Potency (HeLa) | Potency (Hek293T) | Potency (JEG-3) | Potency (OV90) | Potency (PA-1)

COc1ccc([C@H](Cc2ccncc2)c2ccccc2)cc1OC1CCCC1
inactive: max response (CRL-7250) -5.35% | outcome (HaCat [1]) | max response (KB-3-1) -4.42% | max response (NIH3T3) -22.8% | outcome (HACAT [2]) | Potency (C33A) | Potency (CASKI) | Potency (Es-2) | Potency (HeLa) | Potency (Hek293T) | Potency (JEG-3) | Potency (OV90) | Potency (PA-1)

O=C1COC2(CCN(S(=O)(=O)c3ccc(-c4ccc5cccnc5c4)cc3)CC2)CN1C1CC1
inactive: max response (CRL-7250) -2.24% | outcome (HaCat [1]) | max response (KB-3-1) 7.72% | max response (NIH3T3) -10.8% | outcome (HACAT [2]) | Potency (C33A) | Potency (CAOV3) | Potency (CASKI) | Potency (Es-2) | Potency (HeLa) | Potency (Hek293T) | Potency (JEG-3) | Potency (PA-1)
